# Measurements published in PubChem BioAssay (Tox21).
# Records with an inconclusive call do not appear. Entries that show only a call come without a potency. Some structures have more than one record in an assay (separate samples or runs), and their calls can disagree. Active and inactive are the calls of the source. Unless noted, calls come from the whole dose curve; as a rule, active = well fitted curve in the direction sought with a large enough effect in the repeat runs; inconclusive = weak or mixed curves; inactive = no such curve, though single readings can be large; an effect the other way counts as inactive or inconclusive.
# Columns and labels:
# [1] = qHTS assay to test for compound auto fluorescence at 535 nm (green) in HEK293 cells (AID 720680)
# [2] = qHTS assay to test for compound auto fluorescence at 460 nm (blue) in HEK293 cell free culture (AID 720681); note: potency is the fitted concentration of half-maximal effect
# In short: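 Compounds were added to cell-free DMEM with 10% FBS and fluorescence read directly. The blue channel used 405 nm excitation and 460 nm emission, with triamterene as the reference fluorophore.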
# [3] = qHTS assay to test for compound auto fluorescence at 535 nm (green) in HEK293 cell free culture (AID 720682)
# In short: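 Measurement is a direct plate read of green fluorescence (485 nm in, 535 nm out) after compound addition to serum-supplemented DMEM lacking cells, with fluorescein used to express intensities.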
# [4] = qHTS assay to test for compound auto fluorescence at 590 nm (red) in HEK293 cell free culture (AID 720683)
# In short: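 Cell-free wells of DMEM with 10% FBS received compound, and intrinsic fluorescence was read at excitation/emission 540/590 nm. Values expressed as equivalence to Rose Bengal sodium.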
# [5] = qHTS assay to test for compound auto fluorescence at 590 nm (red) in HepG2 cell free culture (AID 720684)
# In short: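 Compound was pinned into wells holding MEM with 10% FBS and no cells, and red fluorescence was read at Ex/Em 540/590 nm. Signal is expressed as auto fluorescence equivalency relative to Rose Bengal sodium.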
# [6] = qHTS assay to test for compound auto fluorescence at 460 nm (blue) in HepG2 cell free culture (AID 720685); note: potency is the fitted concentration of half-maximal effect
# In short: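 Compound (23 nL) or DMSO pinned into cell-free MEM with 10% FBS; blue fluorescence read at 405/460 nm excitation/emission, expressed as auto-fluorescence equivalency to triamterene.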
# [7] = qHTS assay to test for compound auto fluorescence at 535 nm (green) in HepG2 cell free culture (AID 720686)
# [8] = qHTS assay to test for compound auto fluorescence at 460 nm (blue) in HepG2 cells (AID 720687); note: potency is the fitted concentration of half-maximal effect
# In short: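 HepG2 cells in MEM with 10% FBS, attached overnight at 37 C, were exposed to compound or DMSO for 1 hr at 37 C, 5% CO2. Blue fluorescence was read at 405/460 nm, with triamterene as reference fluorophore.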
# [9] = target: Glucocorticoid receptor (Homo sapiens) (UniProt P04150); assay: qHTS assay to identify small molecule agonists of the glucocorticoid receptor (GR) signaling pathway (AID 720691; active = well fitted activation curve with a large enough effect in the signal ratio in the repeat runs, not every such curve was filed as active; the % refers to the signal ratio)
# Glucocorticoid receptor (Homo sapiens), sequence (P04150 whole entry, looked up): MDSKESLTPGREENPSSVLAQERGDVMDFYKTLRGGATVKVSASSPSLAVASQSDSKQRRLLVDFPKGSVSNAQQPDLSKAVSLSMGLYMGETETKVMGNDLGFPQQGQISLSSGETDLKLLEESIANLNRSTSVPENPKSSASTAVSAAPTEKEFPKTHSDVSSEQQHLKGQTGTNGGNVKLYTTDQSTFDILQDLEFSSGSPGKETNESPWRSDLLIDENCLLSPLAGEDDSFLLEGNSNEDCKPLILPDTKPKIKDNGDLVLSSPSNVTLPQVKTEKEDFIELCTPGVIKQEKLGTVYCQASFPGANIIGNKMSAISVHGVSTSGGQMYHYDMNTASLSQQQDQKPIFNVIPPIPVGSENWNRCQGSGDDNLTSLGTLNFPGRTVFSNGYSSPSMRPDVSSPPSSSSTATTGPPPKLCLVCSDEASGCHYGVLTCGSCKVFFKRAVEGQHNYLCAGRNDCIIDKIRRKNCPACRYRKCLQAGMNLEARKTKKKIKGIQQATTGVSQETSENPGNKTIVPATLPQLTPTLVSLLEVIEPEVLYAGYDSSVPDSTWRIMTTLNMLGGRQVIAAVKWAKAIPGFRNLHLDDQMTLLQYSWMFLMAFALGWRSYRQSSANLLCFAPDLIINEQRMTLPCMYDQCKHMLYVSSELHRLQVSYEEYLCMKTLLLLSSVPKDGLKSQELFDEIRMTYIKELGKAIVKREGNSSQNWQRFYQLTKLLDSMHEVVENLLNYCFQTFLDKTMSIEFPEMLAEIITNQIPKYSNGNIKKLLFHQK
# In short: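 Reporter read-out: fluorescence intensity following 2 h room-temperature LiveBLAzer B/G FRET substrate loading. Prior step: GR-bla HeLa cells held 4 h, then treated 18 h at 37 C.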
# [10] = target: Glucocorticoid receptor (Homo sapiens) (UniProt P04150); assay: qHTS assay to identify small molecule antagonists of the glucocorticoid receptor (GR) signaling pathway (AID 720692; active = well fitted inhibition curve with a large enough effect in the signal ratio in the repeat runs, not every such curve was filed as active; the % refers to the signal ratio)
# In short: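 Dexamethasone (5 nM final) stimulated a stably integrated GRE-beta-lactamase reporter in HeLa cells during 18 h co-incubation with compounds; signal was quantified as fluorescence intensity of B/G FRET substrate after 2 h.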
# [11] = qHTS assay to identify small molecule antagonists of the glucocorticoid receptor (GR) signaling pathway - cell viability counter screen (AID 720693); note: nearly all actives have a fitted effect of over 55% in size
# [12] = qHTS assay for identifying genotoxic compounds that show differential cytotoxicity against isogenic chicken DT40 cell lines with known DNA damage response pathways - wild type cell line (AID 743012); note: nearly all actives have a fitted effect of over 60% in size; note: potency is the fitted concentration of half-maximal effect
# In short: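 Using parental DT40 (300 cells/well), compounds delivered in DMSO incubate 40 h at 37 C/5% CO2. CellTiter-Glo reagent then stands 30 min at room temperature, and luminescence gives cell viability.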
# [13] = qHTS assay for identifying genotoxic compounds that show differential cytotoxicity against isogenic chicken DT40 cell lines with known DNA damage response pathways - Rev3 mutant cell line (AID 743014); note: nearly all actives have a fitted effect of over 55% in size; note: potency is the fitted concentration of half-maximal effect
# [14] = qHTS assay for identifying genotoxic compounds that show differential cytotoxicity against isogenic chicken DT40 cell lines with known DNA damage response pathways - Rad54/Ku70 mutant cell line (AID 743015); note: nearly all actives have a fitted effect of over 60% in size; note: potency is the fitted concentration of half-maximal effect
# [15] = qHTS assay to identify small molecule antagonists of the androgen receptor (AR) signaling pathway - cell viability counter screen (AID 743033; note: nearly all actives have a fitted effect of over 45% in size)
# [16] = target: Androgen receptor (Homo sapiens) (UniProt P10275); assay: qHTS assay to identify small molecule antagonists of the androgen receptor (AR) signaling pathway (AID 743035; active = well fitted inhibition curve with a large enough effect in the signal ratio in the repeat runs, not every such curve was filed as active; the % refers to the signal ratio)
# Androgen receptor (Homo sapiens), sequence (P10275 whole entry, looked up): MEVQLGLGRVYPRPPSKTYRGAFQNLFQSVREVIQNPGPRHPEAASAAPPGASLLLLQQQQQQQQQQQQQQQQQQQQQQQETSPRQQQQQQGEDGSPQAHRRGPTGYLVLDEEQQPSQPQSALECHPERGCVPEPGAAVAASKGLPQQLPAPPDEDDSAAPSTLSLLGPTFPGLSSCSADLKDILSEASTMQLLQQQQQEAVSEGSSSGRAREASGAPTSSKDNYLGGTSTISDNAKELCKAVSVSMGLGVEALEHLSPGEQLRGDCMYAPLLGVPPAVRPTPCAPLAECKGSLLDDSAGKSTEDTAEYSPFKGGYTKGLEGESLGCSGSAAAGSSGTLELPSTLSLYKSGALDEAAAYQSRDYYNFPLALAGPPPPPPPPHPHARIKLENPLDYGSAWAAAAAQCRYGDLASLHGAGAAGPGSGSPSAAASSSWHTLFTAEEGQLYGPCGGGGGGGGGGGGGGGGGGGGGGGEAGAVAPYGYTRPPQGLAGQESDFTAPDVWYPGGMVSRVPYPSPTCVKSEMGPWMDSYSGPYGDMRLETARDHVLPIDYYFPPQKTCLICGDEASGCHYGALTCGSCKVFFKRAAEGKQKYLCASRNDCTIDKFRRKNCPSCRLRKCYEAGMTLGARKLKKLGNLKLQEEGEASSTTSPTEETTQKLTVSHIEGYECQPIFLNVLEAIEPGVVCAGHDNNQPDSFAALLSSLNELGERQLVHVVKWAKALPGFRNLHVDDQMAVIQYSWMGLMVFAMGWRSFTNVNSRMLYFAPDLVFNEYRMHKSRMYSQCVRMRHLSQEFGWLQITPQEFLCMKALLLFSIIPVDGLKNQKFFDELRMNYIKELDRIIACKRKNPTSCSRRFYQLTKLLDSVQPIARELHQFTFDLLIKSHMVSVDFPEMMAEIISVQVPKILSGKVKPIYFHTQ
# In short: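 Using qHTS, AR-UAS-bla GripTite HEK293 cells received compound, then R1881, and were cultured 16 h at 37C/5% CO2 before a 2 h room-temperature LiveBLAzer B/G FRET substrate step and fluorescence measurement.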
# [17] = target: Androgen receptor (Homo sapiens) (UniProt P10275); assay: qHTS assay to identify small molecule agonists of the androgen receptor (AR) signaling pathway (AID 743036; active = well fitted activation curve with a large enough effect in the signal ratio in the repeat runs, with a control signal flat, not every such curve was filed as active; the % refers to the signal ratio)
# In short: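 Beta-lactamase under UAS control, stably integrated in HEK293 GripTite cells, reports receptor activation. After 16 h compound treatment, cells received FRET substrate for 2 h at room temperature before fluorescence reading.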
# [18] = target: Androgen receptor (Homo sapiens) (UniProt P10275); assay: qHTS assay to identify small molecule agonists of the androgen receptor (AR) signaling pathway using the MDA cell line (AID 743040; note: nearly all actives have a fitted effect of over 20% in size)
# In short: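 MDA-kb2 breast carcinoma cells carrying MMTV-luciferase (responsive to AR and GR), plated 5 h then treated 16 h with compounds at 37C, 0% CO2. Read-out was ONE-Glo luminescence after 30 min at room temperature.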
# [19] = qHTS assay to identify small molecule antagonists of the androgen receptor (AR) signaling pathway using the MDA cell line - cell viability counter screen (AID 743041; note: nearly all actives have a fitted effect of over 45% in size)
# In short: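 MDA-kb2 AR-luc cells (MMTV-luciferase, AR/GR responsive) treated with compounds plus R1881 agonist for 16 h at 37C. CellTiter-Fluor added at 15.5 h; fluorescence read after 30 min in the same wells.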
# [20] = target: Androgen receptor (Homo sapiens) (UniProt P10275); assay: qHTS assay to identify small molecule antagonists of the androgen receptor (AR) signaling pathway using the MDA cell line (AID 743042; note: nearly all actives have a fitted effect of over 55% in size)
# In short: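 MDA-kb2 breast carcinoma cells carrying MMTV-luciferase (AR/GR responsive) were co-treated with compounds and the agonist R1881 for 16 h at 37C. Inhibition read as ONE-Glo luminescence; CellTiter-Fluor fluorescence measured in parallel for cytotoxicity.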
# Tags give direction and shape of the fitted curve or compound fluorescence and quenching.
Structure (SMILES),outcome [1],Potency [2],outcome [3],outcome [4],outcome [5],Potency [6],outcome [7],Potency [8],Potency [9],Potency [10],outcome [11],Potency [12],Potency [13],Potency [14],outcome [15],Potency [16],outcome [17],Potency [18],Potency [19],outcome [20]
CN1[C@@H]2CC[C@H]1CC(NC(=O)n1c(=O)[nH]c3ccccc31)C2 (stereo not given in full),inactive,inactive,inactive,inactive,inactive,inactive,inactive,inactive,inactive,inactive,inactive,inactive,inactive,inactive,inactive,inactive,inactive,inactive,inactive,inactive
[O-][N+](=Nc1ccccc1)c1ccccc1,inactive,inactive,inactive,inactive,inactive,inactive,inactive,inactive,inactive,inactive,inactive,,inactive,26.6 µM (active) and inactive,inactive,,,,inactive,
CC/C=C\C#N,inactive,inactive,inactive,inactive,inactive,inactive,inactive,inactive,inactive,inactive,inactive,inactive,inactive,inactive,inactive,,,,inactive,
Oc1cc(O)c2c(c1)O[C@H](c1ccc(O)c(O)c1)[C@H](O)C2,inactive,inactive,inactive,inactive,inactive,inactive,inactive,inactive,inactive,inactive,inactive,inactive,inactive,inactive,inactive,,,,inactive,
Nc1ccc2cc(S(=O)(=O)O)ccc2c1,inactive,31.6 µM (active),inactive,inactive,inactive,31.6 µM [fluorescent] (active),inactive,31.6 µM [fluorescent] (active),inactive,inactive,inactive,inactive,inactive,inactive,inactive,,,,inactive,
CC(C=O)Cc1ccc(C(C)C)cc1 (stereo not given),inactive,inactive,inactive,inactive,inactive,inactive,inactive,inactive,inactive,inactive,inactive,inactive,inactive,inactive,inactive,,,,inactive,
CC(=O)O[C@H](CC(=O)[O-])C[N+](C)(C)C,inactive,inactive,inactive,inactive,inactive,inactive,inactive,inactive,inactive,inactive,inactive,,inactive,inactive,inactive,,,,inactive,
OCc1ccccn1,inactive,inactive,inactive,inactive,inactive,inactive,inactive,inactive,inactive,inactive,inactive,inactive,,inactive,inactive,,,,inactive,
COC[C@H](c1ccc(C(F)(F)F)cc1)N1CCN(C2(C)CCN(C(=O)c3c(C)ncnc3C)CC2)C[C@H]1C,inactive,inactive,inactive,inactive,inactive,inactive,inactive,inactive,inactive,inactive,inactive,29.8 µM (active),,inactive,inactive,,,,inactive,
CCCc1ccccc1O,inactive,inactive,inactive,inactive,inactive,inactive,inactive,inactive,inactive,inactive,inactive,inactive,inactive,inactive,inactive,,,,inactive,
CC(C)(C)N(CCO)CCO,inactive,inactive,inactive,inactive,inactive,inactive,inactive,inactive,inactive,inactive,inactive,inactive,,inactive,inactive,,,,inactive,
CCCOc1ccccc1-c1nc2n[nH]nc2c(=O)[nH]1,inactive,inactive,inactive,inactive,inactive,inactive,inactive,inactive,inactive,inactive,inactive,inactive,,,inactive,,,,inactive,
Cc1nccn1CC1CCc2c(c3ccccc3n2C)C1=O (stereo not given),inactive,inactive,inactive,inactive,inactive,inactive,inactive,inactive,inactive,inactive,inactive,inactive,inactive,inactive,inactive,,,,inactive,
Nc1nc2c(ncn2CCC(CO)CO)c(=O)[nH]1,inactive,inactive,inactive,inactive,inactive,inactive,inactive,inactive,inactive,inactive,inactive,3.35 µM (active),5.96 µM (active),5.96 µM (active),inactive,,,,inactive,
COc1ccc(NC(C)=O)cc1,inactive,inactive,inactive,inactive,inactive,inactive,inactive,inactive,inactive,inactive,inactive,,inactive,inactive,inactive,inactive,inactive,inactive,inactive,inactive
